The list is not random: actives were taken first. Their share in the collection is about 11%.
IMPase Li inh: IMPase inhibition in cells with lithium potentiation; CHO-M1 cells, IP1 TR-FRET (IP-One), carbachol + lithium; Potency, µM (titrated, usually from 59.4 µM), hits mostly inhibitors; actives 0.35% (n = 210,000); AID 1457;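 further: IP1 builds up when IMPase is blocked and the TR-FRET signal falls; nearly all actives have a fitted effect of over 50% in size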
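Concentration–response in CHO-M1 cells, lithium-potentiated; 30 min at 37C. IP1 detected by competitive TR-FRET after 10 min lysis at RT. Hill-fitted AC50.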
HPGD inh: inhibitors of human 15-hydroxyprostaglandin dehydrogenase (HPGD) | actives 4.3% (n = 150,000) | AID 894 | purified HPGD, NADH fluorescence kinetic, PGE2 substrate | Potency, µM, hits mostly inhibitors | P15428; active means well fitted inhibition curve with a large enough effect, not every such curve was filed as active; inconclusive means small, poorly fitted or top-dose-only effect, or another doubt; inactive means no such curve, though single readings can be large or run the other way
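20 nM HPGD preincubated 15 min at room temperature with compound in 50 mM Tris-HCl pH 8, 0.01% Tween 20. Started with 1 mM NAD+ and 30 uM prostaglandin E2; NADH fluorescence (360/450 nm) read 5 times over 30-s intervals, last minus first.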
ALDH1A1 block: ALDH1A1 (human) enzyme inhibition; Purified ALDH1A1, NADH fluorescence, propionaldehyde substrate; Potency, µM (series often up to 75.3 µM), usual class: inhibitors; actives 7.3% (n = 220,000); AID 1030; active means well fitted inhibition curve with a large enough effect, not every such curve was filed as active; inconclusive means small, poorly fitted or top-dose-only effect, or another doubt; inactive means no such curve, though single readings can be large or run the other way
Target sequence (P00352 whole entry, looked up): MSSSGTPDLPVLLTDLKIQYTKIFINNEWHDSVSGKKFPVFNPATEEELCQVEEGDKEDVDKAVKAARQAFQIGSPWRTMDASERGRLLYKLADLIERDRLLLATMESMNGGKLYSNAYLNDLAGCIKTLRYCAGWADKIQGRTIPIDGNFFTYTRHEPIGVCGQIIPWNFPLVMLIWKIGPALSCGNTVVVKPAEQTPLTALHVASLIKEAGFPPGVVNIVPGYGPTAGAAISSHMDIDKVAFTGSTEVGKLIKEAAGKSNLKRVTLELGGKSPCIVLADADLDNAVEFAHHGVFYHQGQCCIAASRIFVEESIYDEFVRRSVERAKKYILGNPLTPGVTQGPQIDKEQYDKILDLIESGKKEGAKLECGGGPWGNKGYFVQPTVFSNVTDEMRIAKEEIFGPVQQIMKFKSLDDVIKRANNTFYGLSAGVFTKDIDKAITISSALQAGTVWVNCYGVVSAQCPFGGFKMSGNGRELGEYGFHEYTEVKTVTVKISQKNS
ALOX12 inhib: 12-hLO (ALOX12) enzyme inhibition. Potency, µM (top dose mostly 57.1 µM), most hits filed as inhibitors. actives 0.12% (n = 150,000). purified 12-hLO, xylenol orange hydroperoxide absorbance; further: nearly all actives have a fitted effect of over 55% in size
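Xylenol orange chromogenic assay: hydroperoxide from 12hLO oxidises Fe(II), giving red-shifted Fe(III)-XO absorbance. Conditions: 150 nM enzyme, 40 uM arachidonic acid, 25 mM Hepes pH 7.0, 0.01% Triton X-100, 30 min, room temperature.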
IMPase inh: membrane-permeable compound that blocks inositol monophosphatase; 120,000 tested, under 10 active; inhibition (IP1 accumulation), % at 46.1 µM; CHO-M1 cells, IP1 accumulation, HTRF TR-FRET ratio; P97697; AID 901; active means well fitted curve in the direction sought with a large enough effect in the signal ratio, not every such curve was filed as active; inconclusive means small, poorly fitted or top-dose-only effect, or a change in a side signal; inactive means no such curve, though single readings can be large or run the other way; the % refers to the signal ratio;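 further: cells stimulated with carbachol in lithium chloride buffer; higher means more IMPase inhibition seen as more IP1 and lower FRET ratio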
Target sequence (P97697 whole entry, looked up): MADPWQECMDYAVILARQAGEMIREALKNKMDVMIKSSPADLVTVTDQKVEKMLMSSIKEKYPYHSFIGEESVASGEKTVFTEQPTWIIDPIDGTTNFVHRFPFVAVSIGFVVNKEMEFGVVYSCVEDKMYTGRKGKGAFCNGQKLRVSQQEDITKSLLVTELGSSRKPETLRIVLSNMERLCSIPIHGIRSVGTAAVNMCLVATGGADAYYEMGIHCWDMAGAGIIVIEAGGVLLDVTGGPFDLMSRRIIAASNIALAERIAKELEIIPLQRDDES
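Carbachol-driven Gq signalling in CHO-M1 cells (2000/well) generates IP1. Compounds that block IMPase raise IP1 and so reduce the FRET signal from Eu-anti-IP1 and d2-IP1 after a 10 min room-temperature lysis.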
PNC assembly inh: perinucleolar compartment assembly inhibition. PC3M PTB-GFP, PNC prevalence imaging, 16 h; stronger effect = lower value. actives 3.1% (n = 140,000). activity change (PNC), negative = inhibition, % at 10 µM;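 active means readout at or below -70, meaning at least 70% loss of cells showing the perinucleolar compartment, a nuclear body marking cancer cells; inconclusive means readout between -30 and a set limit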
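Read-out is percentage of cells bearing a perinucleolar compartment, from automated 20x imaging of fixed, Hoechst-stained PC3M PTB-GFP cells. Cells were seeded 4 h, then exposed 16 h to compound (23 nl of library stock) in duplicate plates.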
A number is an active result; n = inactive; u = inconclusive; x = no result given; ! = not active in a repeat; [ ] = remark or other dose. Unless noted, the call rests on the fitted dose curve; in most records, active means well fitted curve in the direction sought with a large enough effect; inconclusive means small, poorly fitted or top-dose-only effect, or another doubt; inactive means no such curve, though single readings can be large; an effect the other way counts as inactive or inconclusive.

SMILES	IMPase Li inh	HPGD inh	ALDH1A1 block	ALOX12 inhib	IMPase inh	PNC assembly inh
Oc1ccc2c3c1O[C@@H]1c4[nH]c5c(c4C[C@@]4(O)[C@@H](C2)N(CC2CC2)CC[C@]314)C[C@]1(O)[C@@H]2Cc3ccc(O)c4c3[C@@]1(CCN2CC1CC1)[C@H]5O4	x	x	x	n	n	x
O=c1[nH]c(=O)n(C2CCCCC2)c(O)c1C=Nc1ccc(N2CCOCC2)cc1	n	u	n	n	x	-97.4
CN1CCN(c2ccc([N+](=O)[O-])cc2Cl)CC1	n	x	n	x	x	x
Oc1c(Cl)c(Cl)c(Cl)c(Cl)c1Cl	n	x	17.8µM!	n	x	x
Clc1ccc(C2=CCC[C@H]3CC[C@@H]2N3)cn1	n	n	10µM	n	n	x
CN1C[C@@H](C(=O)N[C@@]2(C)O[C@]3(O)C4CCCN4C(=O)[C@@H](Cc4ccccc4)N3C2=O)C=C2c3cccc4[nH]cc(c34)C[C@@H]21 (some centres not stated)	n	n	u	n	n	x
S=C=NCc1ccccc1	n	u	2.82µM	n	x	x
C[C@H]1CC[C@@]2(NC1)O[C@@H]1C[C@@H]3[C@@H]4CC=C5C[C@@H](O)CC[C@]5(C)[C@@H]4CC[C@]3(C)[C@H]1[C@@H]2C	n	n	n[13.5 µM]	n[11.4 µM]	x	x
CN(N=O)c1ccc(O)c(O)c1	n	8.91µM	15.8µM	n	n	x
O=c1[nH]c(=O)n(-c2ccccc2)c(O)c1/C=C1/C(c2ccccc2)=Nc2ccccc21	n	25.1µM	u	n	x	-90.9
CN1CCN(C(=S)c2ccc([N+](=O)[O-])cc2)CC1	n	28.2µM	u	n	n	n
O=C(Nc1cccc(F)c1)N1CC2(CCNCC2)C1	n	n	n	n	x	x
O=C(OCC(=O)N1CCN(c2ccccc2)CC1)c1cnc(Cl)c(Cl)c1	n	x	8.91µM	x	x	x
O=C1NC(=O)C(=Cc2ccc(N3CCN(C(=O)c4ccccc4)CC3)c([N+](=O)[O-])c2)C(=O)N1	n	x	11.2µM	x	x	x
COc1ccc(N2CC(C(=O)NCc3ccco3)CC2=O)cc1 (configuration not stated)	n	x	25.1µM	x	x	x
Nc1ccc(Br)cc1	n	n	u	n	x	x
Cc1ccc(-n2nnnc2SCC(=O)Nc2sc(C)c(C)c2C#N)cc1C	n	n	15.8µM	n	u	n
Oc1ccc([C@H](O)C2CCCCN2)cc1O (some centres not stated)	n	n	n[13.5 µM]	x	x	x
C=CC(=O)OCC(C)C	n	n	n	n	x	x
CN1C(=O)NC(=O)[C@]2(Cc3ccccc3N3CCN(c4ccccc4)CC32)C1=O (some centres not stated)	n	n	25.1µM	n	n	n
O=C/C=C/c1ccccc1	n	n	12.6µM!	n[0.00818 µM]	x	x
Nc1ccc2cc(Br)ccc2c1	n	x	17.8µM	x	x	x
COc1ccc(-n2c(O)c(/C=C/C=Nc3ccccc3)c(=O)[nH]c2=O)cc1	n	n	n	n	x	n
COC(=O)C1=Nc2ccccc2/C1=C\c1c(O)n(-c2ccc(Br)cc2)c(=O)[nH]c1=O	n	17.8µM	n	u	x	-123.8
CN1C(=O)C(=Cc2ccc(N3CCOCC3)c([N+](=O)[O-])c2)C(=O)N(C)C1=O	n	x	u	x	x	x
SMILES	IMPase Li inh	HPGD inh	ALDH1A1 block	ALOX12 inhib	IMPase inh	PNC assembly inh
CCC1CN2CCc3cc(OC)c(OC)cc3C2CC1CC1NCCc2cc(OC)c(OC)cc21 (configuration not stated)	n	u	u	n	x	x
COC(=O)[C@]1(C)CC[C@@]2(C)CC[C@@]3(C)C4=CCc5c(cc(O)c(O)c5C)[C@]4(C)CC[C@@]3(C)C2C1 (some centres not stated)	n	28.2µM	n	n	x	x
O=C1NC(=O)C2(Cc3ccccc3N3CCCC32)C(=O)N1c1ccc(Cl)cc1 (configuration not stated)	n	u	u	u	n	n
O=C1/C(=C\c2ccccc2)C[C@@]2(O)[C@H]3Cc4ccc(O)c5c4[C@@]2(CCN3CC2CC2)[C@H]1O5	n	x	n	x	x	x
CC1=NN(c2ccc(S(=O)(=O)O)cc2C)C(=[OH+])[C@H]1N=Nc1cc(S(=O)(=O)O)ccc1C(=O)O.O.[Cr]	n	n	u	n[11.4 µM]	x	x
COC(=O)C1=Nc2ccccc2/C1=C\c1c(O)n(-c2ccc(OC)cc2)c(=O)[nH]c1=O	n	n	22.4µM	u	n	n
C/C=C1\C[N@@+]2(C)CC[C@@]34C(=C(C=O)[C@H]1C[C@H]32)Nc1ccccc14	n	15.8µM	u	n	n	x
NCCc1c[nH]c2ccc(OC(=O)C(=O)O)cc12	n	n	n[13.5 µM]	n[11.4 µM]	x	x
O=C(CN1CCCCC1)NCC(=O)Nc1ccc(Br)cc1C(=O)c1ccccc1	n	28.2µM	n	n	n	n
CC1CC(Cl)CCC1C(=O)OC(C)(C)C (configuration not stated)	n	n	n	n	x	x
CC(=O)/C=C/c1ccccc1	n	n	n	n	x	x
O=C(CNC(=O)c1ccccc1Cl)Nc1ccc(Br)cc1C(=O)c1ccccc1	n	28.2µM	n	n	n	n
CC1Cc2c(cnc3c2CN(C)CC3)CO1 (configuration not stated)	x	x	n[13.5 µM]	x	x	x
C[C@]12CC[C@@H]3[C@@H](CCC4=CC(=O)CC[C@@H]43)[C@@H]1CC[C@@H]2OC(=O)CCc1ccccc1	n	n	n	n[0.00818 µM]	x	x
Cc1ccccc1-c1cncnc1NCCc1cnc[nH]1	n	n	n	n	x	x
CC(=O)[O-].CC(=O)[O-].O.O.[Cd+2]	n	n	7.51µM	n	x	x
CN1CCN(C(=O)COc2ccc(S(=O)(=O)N(C)Cc3ccccc3)cc2)CC1	n	14.1µM	u	n	n	u
C[As+](C)(c1ccc(Br)c([N+](=O)[O-])c1)c1ccc(Br)c([N+](=O)[O-])c1.O=[N+]([O-])O	n	n	n[13.5 µM]	n[11.4 µM]	x	x
O=c1[nH]c(=O)n(-c2ccccc2)c(O)c1/C=C/C=Nc1ccccc1	n	n	n	n	n	n
Cc1cnc[nH]1	n	n	0.282µM	n	x	x
CCN1CCN(S(=O)(=O)c2cnc(Cl)c(Br)c2)CC1	n	n	1.26µM	n	n	n
O=C1NC(=O)[C@]2(Cc3ccccc3N3CCN(c4ccccc4)CC32)C(=O)N1c1ccccc1 (some centres not stated)	n	n	25.1µM	n	n	n
CN1CCC[C@@H]1c1cccnc1.O=C(O)c1ccccc1O.O=C([OH2+])c1ccccc1O.O=C([OH2+])c1ccccc1O.O=C([OH2+])c1ccccc1O.[Mn]	n	u	u	n[11.4 µM]	x	x
CCCCCC1CC(CC(=O)NC(=S)Nc2ccc([N+](=O)[O-])cc2)C(=O)O1 (configuration not stated)	n	n	10µM	n	n	u
O=C1NC(=O)[C@]2(Cc3ccccc3N3CCN(c4ccccc4)CC32)C(=O)N1Cc1ccccc1 (some centres not stated)	n	n	22.4µM	n	n	n

Bioassay records as filed in PubChem BioAssay.
